Common to all, as to assay: qHTS profiling for inhibitors of Plasmodium falciparum proliferation (AID 504749); further: nearly all actives have a fitted effect of over 60% in size
What all share (details): P. falciparum in erythrocytes, SYBR Green DNA, 72 h; series mostly up to 28.7 µM

Assay [1] deals with CP305. Summed up: (§1)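 Three-day growth assay of blood-stage parasites in erythrocytes (0.3% parasitemia, 2.5% hematocrit) at 37 C, 5% CO2, quantified by SYBR Green DNA staining after overnight detergent lysis.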
Assay [2] relates to CP325. Summed up: as §1
Assay [3] has as its system CP335. In a few lines:
as §1

Assay [4] relates to DFO2036. In a few lines:
as §1

The subject of assay [5] is DIV14. In a few lines:
as §1

Assay [6] has as its system DIV17. Summed up:
as §1

For assay [7], the system named is Dd2. In a few lines:
as §1

For assay [8], the system named is ECU. Summed up:
as §1

The test system of assay [9] is FAB9. In a few lines: as §1
The subject of assay [10] is GB4. In a few lines: as §1
For assay [11], the system named is HB3. Summed up:
as §1

The subject of assay [12] is ICS. In a few lines: as §1
In assay [13] the test system is JCK. Summed up: as §1
Assay [14] relates to N140. Summed up:
as §1

For assay [15], the system named is P93_24. In a few lines:
as §1

Assay [16] concerns P94_40. Summed up: as §1
Assay [17] deals with PAD. In a few lines: as §1
Assay [18] concerns CP315. Summed up:
as §1

For assay [19], the system named is DIV30. Summed up:
as §1

Assay [20] relates to CP329. In a few lines:
as §1

This passage reports Potency results from PubChem BioAssay (NCATS).

Results filed as inconclusive are left out. Active and inactive are the calls of the source. The call rests on the fitted dose curve; in most records, active means well fitted inhibition curve with a large enough effect; inconclusive means small, poorly fitted or top-dose-only effect; inactive means flat fitted curve, though single readings scatter.
Potency means the concentration at half of the fitted maximal effect.

Take `CCOC(=O)c1c[nH]c2cc(OCC(C)C)c(OCC(C)C)cc2c1=O`: the Potency is 0.0675 µM (active) in assay [1]; 0.0601 µM (active) in [2]; 0.0675 µM (active) in [3]; 0.1 µM (active) in assay [4]; 0.151 µM (active) in [5]; 0.338 µM (active) in assay [6]. Also, the Potency in [7] is 0.141 µM (active); in assay [8], 0.0891 µM (active); in assay [9] it was 0.1 µM (active); in [10], 0.0601 µM (active); in assay [11], 0.178 µM (active); in [12], 0.0794 µM (active). Moreover, the Potency was 0.282 µM (active) in [13]; 0.141 µM (active) in [14]; 0.141 µM (active) in assay [15]; 0.126 µM (active) in assay [16]; 0.158 µM (active) in assay [17].

As to `Oc1cccc(O)c1O`, the Potency result in [18], in [4], in assay [19], in assay [9], in [13] and in assay [14] was “inactive” in each case. Moreover, the results for the Potency in [6] and in assay [12] were 9.53 µM (active) and 3.98 µM (active), respectively.

`CCCCCCCCCCCCCCCCOCCOCCOCCOCCOCCOCCOCCOCCOCCOCCOCCOCCOCCOCCOCCOCCOCCOCCOCCOCCO`: the Potency in [1] was 12 µM (active); in [5], 13.5 µM (active); in assay [6] it was 13.5 µM (active); in assay [7], 11.2 µM (active); in assay [8] it was 1.26 µM (active); in assay [11], 7.08 µM (active). Further, the results for the Potency in [12], in assay [14] and in [15] were 4.47 µM (active), 10 µM (active) and 11.2 µM (active), respectively. Besides, the Potency result in assay [18] and in assay [3] was “inactive” each time.

Take `COc1ccc2c(c1)OC(C)(C)C(c1ccccc1)C2c1ccc(OCCN2CCCC2)cc1` (stereo not given): the Potency in assay [1] is 13.5 µM (active); in [2], 6.75 µM (active); in [3], 3.79 µM (active); in assay [4], 4.47 µM (active); in [5], 6.75 µM (active); in [6], 7.57 µM (active). Further, the Potency in assay [19] is 12 µM (active); in assay [7] it was 3.98 µM (active); in assay [8], 8.91 µM (active); in assay [10] it was 4.78 µM (active); in assay [11], 7.94 µM (active); in assay [12] it was 2.82 µM (active). Further, the Potency is 5.01 µM (active) in [14], 5.01 µM (active) in [15], 6.31 µM (active) in assay [16] and 8.91 µM (active) in assay [17].

On to `CC(C)C1=CC2=CC[C@@H]3[C@](C)(CCC[C@@]3(C)C(=O)O)[C@H]2CC1`, for which the Potency result in assay [3], in assay [4], in assay [7], in assay [8], in assay [9] and in [11] was “inactive” each time. For the same molecule, the Potency entry in assay [12], in assay [13], in assay [14], in [15], in [16] and in assay [17] was “inactive” in each case.

For `C=C1C(CCl)(CCl)C2(Cl)C(Cl)C(Cl)C1(Cl)C2(Cl)Cl` (stereo not given), the Potency in [1] was 3.79 µM (active); in [2], 3.79 µM (active); in [20], 6.75 µM (active); in assay [3], 3.01 µM (active); in [4], 2 µM (active); in [5] it was 1.69 µM (active). Moreover, the Potency was 1.9 µM (active) in assay [6]; 1.69 µM (active) in assay [19]; 2.24 µM (active) in assay [7]; 2 µM (active) in assay [8]; 3.55 µM (active) in assay [9]; 2.13 µM (active) in assay [10]. Moreover, the Potency in [11] is 2.51 µM (active); in [12], 0.355 µM (active); in [13], 10 µM (active); in assay [14] it was 2 µM (active); in assay [15], 2 µM (active); in [16] it was 2.51 µM (active). The Potency in assay [17] was 0.708 µM (active).

For `CSc1nc2cc(Oc3cccc(Cl)c3Cl)c(Cl)cc2[nH]1`, the Potency was 13.5 µM (active) in assay [1]; 13.5 µM (active) in [2]; 13.5 µM (active) in assay [20]; 8.91 µM (active) in [4]; 9.53 µM (active) in assay [5]; 10.7 µM (active) in assay [19]. For the same molecule, the Potency in assay [7] is 14.1 µM (active); in assay [8], 6.31 µM (active); in assay [10] it was 12 µM (active); in assay [11] it was 8.91 µM (active); in [14], 8.91 µM (active); in assay [15] it was 10 µM (active). Further, in assay [16], the Potency is 10 µM (active).

Turning to `O=C(CCCN1CCC(C(=O)c2ccc(F)cc2)CC1)c1ccc(F)cc1`, the Potency entry in [18], in assay [2], in assay [20], in assay [4], in [19] and in assay [8] was “inactive” in each case. Also, the Potency result in [9], in [13], in assay [14], in assay [15], in assay [16] and in assay [17] was “inactive” each time. Moreover, the values for the Potency in [5], in [6] and in assay [7] were 0.757 µM (active), 4.78 µM (active) and 8.91 µM (active), respectively.

Consider `CCCOc1cc(N)ccc1C(=O)OCCN(CC)CC`, for which the Potency entry in assay [1], in assay [20], in assay [4], in [5], in assay [6] and in assay [7] was “inactive” throughout. Besides, the Potency entry in assay [8], in assay [9], in assay [10], in assay [11], in assay [12] and in assay [13] was “inactive” each time. The Potency result in assay [14], in assay [15], in [16] and in [17] was “inactive” in each case.

Take `O=c1n(CC2CO2)c(=O)n(CC2CO2)c(=O)n1CC1CO1` (stereo not given): the Potency result in assay [18], in assay [2], in assay [20], in assay [19], in [8] and in assay [9] was “inactive” throughout. In addition, the Potency entry in assay [11], in assay [13] and in [14] was “inactive” throughout.

As to `CCN(CC)CCC(=O)N1c2ccccc2Sc2ccc(Cl)cc21`, the Potency in [5] was 5.36 µM (active); in assay [6], 8.49 µM (active); in assay [7], 5.62 µM (active); in assay [15], 3.98 µM (active); in [16], 5.01 µM (active). In addition, the Potency entry in assay [13] and in assay [14] was “inactive” in each case.

As to `C#C[C@]1(O)CC[C@@H]2[C@H]3CCC4=CC(=O)CC[C@H]4[C@H]3C(=C)C[C@@]21CC`, the Potency was 0.426 µM (active) in [1] and 0.478 µM (active) in [18]. Moreover, the Potency entry in assay [3], in assay [4], in assay [7], in assay [8], in [9] and in [11] was “inactive” each time. Further, the Potency entry in assay [13], in assay [14], in assay [15], in assay [16] and in [17] was “inactive” throughout.

For the molecule `CC(=O)c1ccc2c(c1)N(CCCN1CCN(CCO)CC1)c1ccccc1S2`, the Potency in assay [2] was 16.9 µM (active); in assay [20] it was 15.1 µM (active); in assay [3] it was 12 µM (active); in [5] it was 7.57 µM (active); in assay [6] it was 12 µM (active); in assay [19], 16.9 µM (active). For the same molecule, the Potency in [7] was 12.6 µM (active); in assay [8] it was 12.6 µM (active); in assay [10] it was 8.49 µM (active); in [12], 7.94 µM (active); in assay [15], 8.91 µM (active); in assay [16] it was 10 µM (active).

Turning to `O=C1CCC(c2ccccc2)(C2CCN(Cc3ccccc3)CC2)C(=O)N1` (stereo not given), the Potency entry in assay [18], in assay [2], in assay [20], in [4], in assay [19] and in [8] was “inactive” each time. The Potency entry in [9], in assay [11], in assay [12], in [13], in assay [14] and in [15] was “inactive” throughout. Moreover, the Potency result in assay [16] and in assay [17] was “inactive” each time.

Regarding `C=CC[N+]1([C@H]2C[C@H]3[C@@H]4CC[C@H]5C[C@H](O)[C@@H](N6CCOCC6)C[C@]5(C)[C@H]4CC[C@]3(C)[C@H]2OC(C)=O)CCCC1`, the Potency in assay [3] is 12 µM (active); in assay [7] it was 10 µM (active); in [16], 8.91 µM (active). In addition, the Potency result in [5], in assay [6], in [9] and in assay [13] was “inactive” in each case.

As for `Cn1cc(NC(=O)c2cc(NC(=O)c3cc(NC=O)cn3C)cn2C)cc1C(=O)NCCC(=N)N`, the Potency is 8.49 µM (active) in assay [1]; 10.7 µM (active) in [2]; 15.1 µM (active) in [20]; 8.49 µM (active) in assay [3]; 3.38 µM (active) in assay [5]; 3.79 µM (active) in assay [6]. Also, the Potency in assay [8] was 10 µM (active); in assay [9], 11.2 µM (active); in [10] it was 7.57 µM (active); in [11], 10 µM (active); in assay [12], 3.55 µM (active); in assay [13], 12.6 µM (active). In addition, the Potency is 5.01 µM (active) in assay [14], 5.01 µM (active) in assay [15], 4.47 µM (active) in assay [16] and 5.01 µM (active) in assay [17].
